SARS PLP yeast: blocks SARS-CoV papain-like protease in a yeast assay. AID 485353. 0.19% of 330,000 active. S. cerevisiae expressing SARS-CoV PLpro, growth rescue. Potency, µM (series often up to 32.9 µM), for the others: at the top dose activity, positive = growth rescue, actives largely listed as activators; calls by dose curve; further: 0% is about no effect; nearly all actives have a fitted effect of over 55% in size
AmpC inh no detg: AmpC beta-lactamase inhibition without detergent. P00811. AmpC nitrocefin hydrolysis, absorbance 480 nm, 0.0001% Triton. Potency, µM (top dose mostly 57.1 µM), for the others: at the highest dose activity change, negative = inhibition, hits mostly inhibitors. 0.52% of 330,000 active;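 further: plate controls were no compound for no effect and no enzyme for full effect; nearly all actives have a fitted effect of over 20% in size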
Target sequence (P00811 whole entry, looked up): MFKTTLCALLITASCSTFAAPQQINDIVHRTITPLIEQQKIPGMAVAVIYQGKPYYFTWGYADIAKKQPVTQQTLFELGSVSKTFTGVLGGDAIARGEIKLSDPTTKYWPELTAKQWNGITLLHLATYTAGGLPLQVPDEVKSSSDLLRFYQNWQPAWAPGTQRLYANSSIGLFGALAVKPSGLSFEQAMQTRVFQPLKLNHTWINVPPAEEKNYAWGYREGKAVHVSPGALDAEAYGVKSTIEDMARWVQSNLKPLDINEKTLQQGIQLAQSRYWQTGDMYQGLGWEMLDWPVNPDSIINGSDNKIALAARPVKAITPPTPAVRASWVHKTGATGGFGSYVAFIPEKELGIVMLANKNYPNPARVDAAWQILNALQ
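AmpC (5.3 nM in the dispensed reagent) in 20 mM phosphate pH 7.0 with 0.01% (detergent screen) or 0.0001% Triton X-100 was preincubated with compounds for 15 min at room temperature. Nitrocefin was then added from an 800 uM solution, and hydrolysis was followed at 480 nm.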
Pf growth 96h: P. falciparum growth inhibition at 96 hours; AID 504834; P. falciparum luciferase reporter growth, 96 h; 6.9% of 320,000 active; Potency, µM (highest dose often 28.7 µM), for the others: at the top dose activity change, negative = inhibition, actives largely listed as inhibitors; further: on the % scale 0 is the no-effect control and ±100 the full control effect
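96 h incubation, 37 C, 5% CO2, of luciferase-reporter P. falciparum-infected RBCs (2% hematocrit, 0.05% parasitemia final) with test compounds; endpoint luminescence.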
Pf growth 48h: inhibits P. falciparum growth in the first generation, 48 h. P. falciparum luciferase growth in erythrocytes, 48 h. Potency, µM (doses to about 28.7 µM), without a hit: at the top dose activity change, negative = inhibition, hits mostly inhibitors. 5.9% of 310,000 active. AID 504832; further: on the % scale 0 is the no-effect control and ±100 the full control effect
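Growth was read as firefly luciferase luminescence after a 48 h, 37 C, 5% CO2 exposure of compounds to reporter-bearing P. falciparum cultures (0.1% parasitemia, 2% hematocrit final) in Albumax-supplemented RPMI 1640.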
Sm TGR inh: inhibitors of Schistosoma mansoni thioredoxin glutathione reductase; Q962Y6; purified TGR, DTNB reduction, TNB absorbance 405 nm; Potency, µM (doses to about 114 µM), for the others: top-dose activity change, negative = inhibition, usual class: inhibitors; 3% of 360,000 active; further: on the % scale 0 is the no-effect control and ±100 the full control effect; nearly all actives have a fitted effect of over 60% in size
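Kinetic colorimetric format: TGR-catalysed, NADPH-driven DTNB reduction monitored via TNB absorbance. Enzyme dispensed at 20 nM; compound exposure 15 min at room temperature before reaction start.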
AmpC inh detg: inhibitors of E. coli AmpC beta-lactamase with detergent. Potency, µM (series often up to 114 µM), for the others: at the highest dose activity change, negative = inhibition, actives largely listed as inhibitors. 0.041% of 370,000 active. AmpC hydrolysis of nitrocefin, absorbance 480 nm, 0.01% Triton. P00811;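 further: 0% = no-compound wells and -100% = no-enzyme wells; nearly all actives have a fitted effect of over 25% in size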
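AmpC (5.3 nM in the dispensed reagent) in 20 mM phosphate pH 7.0 with 0.01% (detergent screen) or 0.0001% Triton X-100 was preincubated with compounds for 15 min at room temperature. Nitrocefin was then added from an 800 uM solution, and hydrolysis was followed at 480 nm.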
* = called active by the depositor; i = inactive; u = inconclusive; x = not tested or not shown; [ ] = remark or other dose. Hits are enriched below; roughly 12% of the tested compounds scored in any of these assays. Unless noted, the call rests on the fitted dose curve; in most records, active means well fitted curve in the direction sought with a large enough effect; inconclusive means small, poorly fitted or top-dose-only effect, or another doubt; inactive means no such curve, though single readings can be large; an effect the other way counts as inactive or inconclusive. Potency means the concentration at half of the fitted maximal effect.

SMILES	SARS PLP yeast	AmpC inh no detg	Pf growth 96h	Pf growth 48h	Sm TGR inh	AmpC inh detg
O=S(=O)(Cc1ccccc1)N(O)c1ccccc1	-5.3%	-31.3%	29.4%	u	-22.2%	-9.9%
O=C(Nc1ccc(F)cc1F)N1CCN(CCc2ccccc2)CC1	0.4%	0.5%	27.0%	2.33µM*	-1.5%	4.8%
CC(C)(C)OC(=O)N1CCC(CC2CC(c3ccc(Cl)cc3)=NO2)(C(=O)NCC2CCCCC2)CC1 (stereo not drawn)	23.7%	-1.5%	u	-69.1%	-19.8%	u
CCOC(=O)c1c(C)[nH]c(C(=O)C(C)OC(=O)c2ccc(NC(=O)CC#N)cc2)c1C (stereo not drawn)	-8.5%	-25.5%	10.4µM*	8.28µM*	6.7%	1.1%
CCC(C)(C)NC(=O)Cn1c(-c2ccccc2)cc(C(C)=O)c1C	-0.4%	13.8%	u	-16.8%	0.0%	-8.9%
COc1ccc(NC(=O)CCS(=O)(=O)c2nc(-c3cccs3)cc(C(F)(F)F)n2)cc1OC	x	x	x	x	39.8µM*	4.7%
CC(=O)c1ccc(NC(=O)CCCc2nc(-c3cccc(C)c3)no2)cc1	x	x	x	x	-3.4%	23.0%
c1cnc(N2CCN(c3ncc4c(n3)CCNC4)CC2)nc1	x	x	x	x	20.6%	12.2%
Cc1ccc(C(O)(CCN2CCCCC2)c2ccccc2)cc1 (stereo not drawn)	-0.2%	-6.4%	9.9%	-15.7%	11.2µM*	1.6%
CC(=O)c1ccc(NC(=O)CSc2ccc(-c3ccco3)nn2)cc1	-0.7%	-17.7%	u	6.0%	22.4µM*	1.2%
C=CCOC(=O)C1=C(C)NC(C)=C(C(=O)OCC=C)C1c1ccc(C)o1	-5.9%	47.8%	-4.4%	u	15.8µM*	-7.9%
Fc1ccc(/C=N/N2CCN(Cc3ccccc3)CC2)cc1	-2.5%	0.0%	9.28µM*	19.1%	4.2%	-5.1%
CCN(CC)CCC(=O)N1c2ccccc2CCc2ccc(NC(=O)OC)cc21	3.3%	29.4%	u	5.0%	13.6%	u
COC(=O)C1=C(C)NC(=O)CC1c1cccc(Cl)c1Cl (stereo not drawn)	26.3%	-22.7%	u	5.22µM*	-3.6%	-3.8%
COc1cccc(C(=O)CN2CCN(S(=O)(=O)c3cccc([N+](=O)[O-])c3)CC2)c1	-22.2%	-22.0%	0.415µM*	-2.2%	17.8µM*	u
CCC1CCCCN1CCCNC(=O)CCCOc1cc(=O)n(C)c2ccccc12 (stereo not drawn)	-2.7%	0.8%	6.57µM*	-22.4%	9.1%	-11.7%
CCn1c(SCc2ccc(F)cc2)nnc1-c1nn(-c2ccccc2)ccc1=O	0.7%	1.0%	5.22µM*	u	1.4%	-10.1%
COc1ccc(-c2noc(N3CCC(C(=O)N4CCN(c5ccccc5F)CC4)CC3)n2)cc1	x	x	x	x	-10.9%	-0.8%
Cc1nc2c(C(=O)NCc3ccc4c(c3)OCO4)cnn2c(C)c1Cc1ccc(F)cc1Cl	3.0%	1.3%	13.1µM*	u	-3.3%	-9.3%
Cc1cccc(NC(=O)C2C(c3ccccc3)C2(Cl)Cl)c1 (stereo not drawn)	-5.4%	-52.5%	24.9%	u	0.0%	-2.3%
CC(=O)Nc1ccc(S(=O)(=O)NCc2ccc(C(=O)NCc3ccc(Cl)cc3)cc2)cc1	-5.2%[6.58 µM]	-25.4%	u	x	1.5%	2.8%
Cc1cccc(N2CCN(S(=O)(=O)c3ccc(S(=O)(=O)N4CCCC4)cc3)CC2)c1C	-0.9%	-10.6%	-8.6%	x	-5.0%	-16.3%
CC(=O)Oc1ccccc1/C=C/c1nc2ccccc2c(=O)o1	-2.7%	-19.5%	34.5%	1.47µM*	0.7%	-4.1%
Nc1nc(CN2CCCCCC2)nc(Nc2ccccc2)n1	0.7%	-23.5%	u	3.6%	8.1%	3.2%
CCCCNC(=S)N(C)/N=C/c1c(C)[nH]c2ccccc12	-7.1%	-39.5%	11.7µM*	u	1.8%	-0.6%
COc1cc(/C=C2\SC(=S)N(CCC(=O)NCCc3ccccc3)C2=O)cc(OC)c1OC	-0.1%	-9.4%	-0.1%	-19.6%	1.8%	-9.0%

Assay outcomes from PubChem.
